# Source: PubChem (National Center for Advancing Translational Sciences (NCATS))
# KB-3-1 tox – qHTS assay for MDR1-selective chemotherapeutics: Primary screen using the parental adenocarcinoma cell KB-3-1; KB-3-1 viability, CellTiter-Glo ATP luminescence, 72 h; Potency, µM (highest dose often 46.1 µM), most hits filed as cytotoxic; 400,000 tested, 1.4% active; AID 1347075, 2019; also: nearly all actives have a fitted effect of over 60% in size
#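 Using CellTiter-Glo luminescence, growth of non-resistant KB-3-1 adenocarcinoma cells is assessed 72 h after pin-tool compound addition at 37 °C. Normalized responses across the concentration series yield fitted curves.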
# DT40 TDP1 CPT – qHTS for Inhibitors of human tyrosyl-DNA phosphodiesterase 1 (TDP1): qHTS in cells in presence of CPT; chicken DT40 Tdp1-/-;hTDP1 cells + 20 nM CPT, ATP luminescence, 48 h; Potency, µM (highest dose often 46.2 µM), hits mostly inhibitors; 420,000 tested, 12% active; also: nearly all actives have a fitted effect of over 55% in size
#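 Cell growth measured by CellTiter-Glo luminescence after a minimum 48 h, 37 C compound exposure with 20 nM CPT in Tdp1-knockout DT40 cells stably expressing hTDP1, seeded 400/well; qHTS titration format.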
# HT1080 IDH1KD tx – qHTS for induction of synthetic lethality in tumor cells producing 2HG: qHTS for the HT-1080-IDH1KD cell line; HT-1080 IDH1 knockdown viability, ATP luminescence, 48 h; Potency, µM (series often up to 46.1 µM), usual class: cytotoxic; 360,000 tested, 2% active; AID 686971, 2013
#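 Viability of IDH1-knockdown HT-1080 fibrosarcoma cells was assessed by CellTiter-Glo after 48 h at 37 °C with titrated compound; concentration-effect curves were classified by fit quality and response size.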
# HT1080NT lethal – qHTS for induction of synthetic lethality in tumor cells producing 2HG: qHTS for the HT-1080-NT fibrosarcoma cell line | AID 686970, 2013 | 360,000 tested, 1.6% active | Potency, µM (highest dose often 46.1 µM), usual class: cytotoxic | HT-1080-NT fibrosarcoma viability, CellTiter-Glo ATP luminescence, 48 h;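 also: NT is the 2HG producing partner of a matched IDH1 knockdown line; nearly all actives have a fitted effect of over 55% in size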
#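 Viability by CellTiter-Glo luminescence after 48 h compound exposure at 37C of HT-1080-NT cells (750/well, RPMI, 5% FBS). % activity scaled between DMSO wells and medium-only wells, then curve-fitted and categorized by curve class.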
# KB-V1 cytotox – qHTS assay for MDR1-selective chemotherapeutics: Primary screen using the drug-selected MDR subline cells KB-V1; KB-V1 MDR cells viability, CellTiter-Glo, 72 h; Potency, µM (series often up to 46.1 µM), actives largely listed as cytotoxic; 400,000 tested, 3.4% active; AID 1347076, 2019; also: nearly all actives have a fitted effect of over 60% in size
#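 KB-V1, DMEM (no phenol red) + 10% FBS; cpd pin-transferred, titration series; 72 h, 37 degrees C; CellTiter-Glo, luminescence. Data normalized, curve-fit.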
# DT40 TDP1 no CPT – qHTS for Inhibitors of human tyrosyl-DNA phosphodiesterase 1 (TDP1): qHTS in cells in absence of CPT. Potency, µM (top dose mostly 46.2 µM), actives largely listed as inhibitors. AID 686978, 2013. DT40 Tdp1-/- hTDP1 cells, no CPT, ATP luminescence, 48 h. 420,000 tested, 15% active; also: nearly all actives have a fitted effect of over 55% in size
#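 Seeded 400 DT40-hTDP1 cells/well (vehicle DMSO, no 20 nM CPT); pinned compounds; ≥48 hr at 37 °C; CellTiter-Glo luminescence as viability measure.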
# A number is an active result; 0 = inactive; ? = inconclusive; - = no result shown; [ ] = remark or other dose. In the library only some 19% were active in any assay of this set; here they are far more common. Calls follow the shape of the dose curve; as a rule, active = well fitted curve in the direction sought with a large enough effect; inconclusive = small, poorly fitted or top-dose-only effect, or another doubt; inactive = no such curve, though single readings can be large; an effect the other way counts as inactive or inconclusive.
SMILES,KB-3-1 tox,DT40 TDP1 CPT,HT1080 IDH1KD tx,HT1080NT lethal,KB-V1 cytotox,DT40 TDP1 no CPT
CC(OC(=O)/C(C#N)=C/c1ccc(N(C)C)cc1)C(=O)N(C)Cc1ccccc1 (stereo unspecified),0,?,0,0,0,12µM
COC(=O)C[C@H]1CC[C@@H](NC(=O)Nc2ccc(C(F)(F)F)cc2)[C@@H](CO)O1,0,0,0,0,0,0
Cc1ccc(OCc2nnc(SCC(=O)C(C)(C)C)n2Cc2ccco2)cc1,?,?,0[9.24 µM],0,?,16.4µM
Cc1ccc(C)c(N2CCN(C(=O)c3ccc(N4CCOCC4)c([N+](=O)[O-])c3)CC2)c1,0,?,0,?,0,16µM
CC(=O)c1ccc(N2CCN(c3ncnc4c3cnn4-c3cc(Cl)ccc3C)CC2)cc1,?,2.59µM,-,-,0,5.8µM
Cc1nc(=S)c2c([nH]1)-c1ccccc1CC21CCCCC1,?,21µM,0,0,0,18µM
CC12CCC(=O)C=C1CCC1C2CCC2(C)C(c3csc(N)n3)CCC12 (stereo unspecified),?,5.8µM,?,?,21µM,5.8µM
Cc1ccc(C(=O)N/N=C/c2ccc(N3CCOCC3)cc2)c(C)c1,0,0,0,0,0,0
CN(CC(=O)Nc1c(Cl)cccc1Cl)C(=O)c1cc2ccccc2cc1O,0,0,0,0,0,?
NC(=S)N/N=C/c1cccc(/C=N/NC(N)=S)c1,0,0,0,0,0,0
CC12CCC(=O)N1C(C(=O)Oc1cccc(F)c1)CS2 (stereo unspecified),0,0,0,0,0,0
Cc1nn(-c2ccccc2)c2c1C(=O)N(c1ccccc1)C(=O)C(C)(C)C2,0,0,0,0,0,0
COC(=O)[C@H](CCSC)NC(=O)Nc1ccc(S(N)(=O)=O)cc1,0,0,0,0,0,0
S=c1[nH]nc(-c2ccc3ccccc3n2)n1-c1ccccc1,0,0,0,0,23µM,0
CC(=O)c1ccc(NC(=O)COC(=O)c2c3c(nc4ccccc24)/C(=C\c2cccs2)CCC3)cc1,0,13µM,?,0,16µM,16µM
CC(=O)Nc1nc2ccccc2n1Cc1ccccc1Cl,?,21µM,?,18µM,?,8.2µM
Cc1cc(=O)n2nc(N3CCC(C(=O)Nc4ccc(C)c(Cl)c4)CC3)sc2n1,0,?,-,-,0,0
O=C(NCC1CCCO1)c1ccc2c(c1)N(Cc1ccc(F)cc1)CCS2 (stereo unspecified),0,?,0,0,0,?
CCCn1c(N)c(N(CCOC)C(=O)c2c(CC)noc2C)c(=O)[nH]c1=O,0,0,0,0,0,0
COC(=O)c1c(-c2cc(C)ccc2C)csc1NC(=O)C1CC=CCC1C(=O)O (stereo unspecified),0,0,0,0,0,0
S=C(Nc1ccccc1)Nc1cccc(Cl)c1Cl,0,0,0,0,0,0
Cc1ccc2[nH]c(=O)c(CN(C(=O)c3cccc([N+](=O)[O-])c3)C(C)C)cc2c1,0,0,0,0,0,?
O=c1ccc(S(=O)(=O)N2CCCC2)cn1Cc1nc(-c2ccc(F)cc2)no1,0,?,0,0,?,?
CCOC(=O)c1c(C)n(-c2ccccc2)c2ccc(OC(=O)c3c(F)cccc3F)cc12,0,0,-,-,0,0
Cc1ccccc1C(=O)N1CCc2cc(-c3nc(NC(=O)Cc4ccc5c(c4)OCO5)sc3C)ccc21,?,7.31µM,0,0,0,6.51µM
SMILES,KB-3-1 tox,DT40 TDP1 CPT,HT1080 IDH1KD tx,HT1080NT lethal,KB-V1 cytotox,DT40 TDP1 no CPT
c1ccc2c(Nc3ccc4c(c3)OCCO4)c3c(nc2c1)CCCC3,0,4.6µM,?,16µM,?,16µM
Cc1c(C(=O)NCc2ccccn2)oc2ccc(S(=O)(=O)N3CCC4(CC3)OCCO4)cc12,0,0,0,0,0,0
CCN(CC)c1ccc(NC(=O)c2cc(C)nc3c2c(C)nn3-c2ccc(C)cc2)c(C)c1,0,?,-,-,0,?
C=CCN(CC=C)Cc1c(O)ccc2c1oc(=O)c1ccccc12,0,?,0,0,10µM,0
COc1cccc(NC(=O)C2CCN(c3nn4cc(-c5ccc(F)cc5)nc4s3)CC2)c1,0,13µM,-,-,0,?
O=C1/C(=C/c2ccccn2)SC(=S)N1Nc1ncc(C(F)(F)F)cc1Cl,0,8.2µM,0,0,0,?
COc1ccc(/C=N/NC(=O)CCn2c3ccccc3c3ccccc32)cc1O,?,1.5µM,?,1.4µM,0,1.6µM
Cn1cc(-c2cc3n(n2)CCC(=O)N3CC(=O)O)c2ccccc21,-,0,-,-,-,0
COc1ccccc1N=C1SC(C(=O)Nc2cccc(Cl)c2Cl)C(N)=C1C(N)=O (stereo unspecified),?,2.91µM,?,14.6µM,3.66µM,3.26µM
Cc1c(C(=O)Nc2cc(S(=O)(=O)N3CCOCC3)ccc2N2CCOCC2)oc2ccccc12,0,18µM,0,0,0,?
CC[C@@]1(C(=O)OC)N[C@H](CN(C)S(=O)(=O)c2ccc(C(C)(C)C)cc2)[C@@H]2C(=O)N(C)C(=O)[C@@H]21,0,0,0,0,0,?
CCOC(=O)Cn1c(=O)c2c(nc3n2CCCN3Cc2ccccc2)n(C)c1=O,0,0,0,0,0,0
COc1ccc(-c2c(C#N)c(N)nc3c2CCCCCC3)cc1OC,0,0,0,0,0,0
C=CCn1c(=N)n(CC(=O)c2ccc(Cl)cc2)c2ccccc21,0,9.2µM,0,0,0,?
CC(C)(C)C(=O)Nc1sc(-c2ccccc2)cc1C(=O)O,6.51µM,?,?,?,?,?
C=CCn1c(=O)c(C(=O)Nc2cccnc2)c(O)c2ccccc21,0,?,0,0,?,?
CC1CC(NC(=O)Cc2ccc(Br)cc2)CC(C)(C)C1 (stereo unspecified),0,16µM,?,?,?,?
Cc1ccccc1S(=O)(=O)Cc1ccc(C(=O)NCCN(C)Cc2ccccc2)o1,0,0,0,0,0,0
CSc1ccc(C(=O)C2CCCN(Cc3cccc4nccnc34)C2)cc1 (stereo unspecified),0,15µM,0,0,0,?
